# Test results from PMC9911399, “Two distinct binding modes provide the RNA-binding protein RbFox with extraordinary sequence specificity”.
# Substitutions are numbered along the chain they refer to; changes in the protein carry UniProt numbers. Whole data set: some 16,000 sequences, median “ka relative to ugcaugu” near 0.0091, cut for the highest 2% near 0.032. The sample holds the highest values, similar sequences and a random draw of the others, so the mix is not that of the screen.
# T1: RBFOX1 RRM (Homo sapiens, UniProt Q9NWB1 109-208)
# T1 sequence: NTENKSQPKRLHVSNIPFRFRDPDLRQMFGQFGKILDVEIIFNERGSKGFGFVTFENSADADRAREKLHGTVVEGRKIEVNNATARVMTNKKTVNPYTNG
# B1: CAACUCA (DNA:RNA)
# RNA: GGGAGACCGGAAUUCAGAUUGUCCCAACUCAUUAAAUCCCGUCGUAGCCACCA
# DNA 1: CAATCTGAATTCCGGTCTCCC
# DNA 2: TGGTGGCTACGACGGGATT
# B2: GAUCAAG (DNA:RNA)
# RNA: B1 RNA with C25G, A27U, U29A, C30A, A31G
# DNA 1: CAATCTGAATTCCGGTCTCCC
# DNA 2: TGGTGGCTACGACGGGATT
# B3: CAUAUGA (DNA:RNA)
# RNA: B1 RNA with A27U, C28A, C30G
# DNA 1: CAATCTGAATTCCGGTCTCCC
# DNA 2: TGGTGGCTACGACGGGATT
# B4: ACAUCGA (DNA:RNA)
# RNA: B1 RNA with C25A, A26C, C28U, U29C, C30G
# DNA 1: CAATCTGAATTCCGGTCTCCC
# DNA 2: TGGTGGCTACGACGGGATT
# B5: AUUACAG (DNA:RNA)
# RNA: GGGAGACCGGAAUUCAGAUUGUCCAUUACAGUUAAAUCCCGUCGUAGCCACCA
# DNA 1: CAATCTGAATTCCGGTCTCCC
# DNA 2: TGGTGGCTACGACGGGATT
# B6: GUCGCUU (DNA:RNA)
# RNA: B5 RNA with A25G, U27C, A28G, A30U, G31U
# DNA 1: CAATCTGAATTCCGGTCTCCC
# DNA 2: TGGTGGCTACGACGGGATT
# B7: ACCUGCA (DNA:RNA)
# RNA: B1 RNA with C25A, A26C, A27C, C28U, U29G
# DNA 1: CAATCTGAATTCCGGTCTCCC
# DNA 2: TGGTGGCTACGACGGGATT
# B8: CGCUGCA (DNA:RNA)
# RNA: B1 RNA with A26G, A27C, C28U, U29G
# DNA 1: CAATCTGAATTCCGGTCTCCC
# DNA 2: TGGTGGCTACGACGGGATT
# B9: GCCUGCG (DNA:RNA)
# RNA: B5 RNA with A25G, U26C, U27C, A28U, C29G, A30C
# DNA 1: CAATCTGAATTCCGGTCTCCC
# DNA 2: TGGTGGCTACGACGGGATT
# B10: GUCCGCC (DNA:RNA)
# RNA: B1 RNA with C25G, A26U, A27C, U29G, A31C
# DNA 1: CAATCTGAATTCCGGTCTCCC
# DNA 2: TGGTGGCTACGACGGGATT
# B11: GCCUGCC (DNA:RNA)
# RNA: B1 RNA with C25G, A26C, A27C, C28U, U29G, A31C
# DNA 1: CAATCTGAATTCCGGTCTCCC
# DNA 2: TGGTGGCTACGACGGGATT
# B12: GCCUGCA (DNA:RNA)
# RNA: B1 RNA with C25G, A26C, A27C, C28U, U29G
# DNA 1: CAATCTGAATTCCGGTCTCCC
# DNA 2: TGGTGGCTACGACGGGATT
# B13: CUGUAGC (DNA:RNA)
# RNA: B5 RNA with A25C, U27G, A28U, C29A, A30G, G31C
# DNA 1: CAATCTGAATTCCGGTCTCCC
# DNA 2: TGGTGGCTACGACGGGATT
# B14: CGCACUC (DNA:RNA)
# RNA: B5 RNA with A25C, U26G, U27C, A30U, G31C
# DNA 1: CAATCTGAATTCCGGTCTCCC
# DNA 2: TGGTGGCTACGACGGGATT
# B15: AAGUAUU (DNA:RNA)
# RNA: B5 RNA with U26A, U27G, A28U, C29A, A30U, G31U
# DNA 1: CAATCTGAATTCCGGTCTCCC
# DNA 2: TGGTGGCTACGACGGGATT
# B16: CCUAUCU (DNA:RNA)
# RNA: B1 RNA with A26C, A27U, C28A, A31U
# DNA 1: CAATCTGAATTCCGGTCTCCC
# DNA 2: TGGTGGCTACGACGGGATT
# B17: UCGUAUU (DNA:RNA)
# RNA: GGGAGACCGGAAUUCAGAUUGUCCUCGUAUUUUAAAUCCCGUCGUAGCCACCA
# DNA 1: CAATCTGAATTCCGGTCTCCC
# DNA 2: TGGTGGCTACGACGGGATT
# B18: AAACUUG (DNA:RNA)
# RNA: B1 RNA with C25A, C30U, A31G
# DNA 1: CAATCTGAATTCCGGTCTCCC
# DNA 2: TGGTGGCTACGACGGGATT
# B19: CUCACCC (DNA:RNA)
# RNA: B5 RNA with A25C, U27C, A30C, G31C
# DNA 1: CAATCTGAATTCCGGTCTCCC
# DNA 2: TGGTGGCTACGACGGGATT
# B20: AACGCAA (DNA:RNA)
# RNA: B5 RNA with U26A, U27C, A28G, G31A
# DNA 1: CAATCTGAATTCCGGTCTCCC
# DNA 2: TGGTGGCTACGACGGGATT
# B21: CCUCACG (DNA:RNA)
# RNA: B1 RNA with A26C, A27U, U29A, A31G
# DNA 1: CAATCTGAATTCCGGTCTCCC
# DNA 2: TGGTGGCTACGACGGGATT
# B22: CAAGGGU (DNA:RNA)
# RNA: B1 RNA with C28G, U29G, C30G, A31U
# DNA 1: CAATCTGAATTCCGGTCTCCC
# DNA 2: TGGTGGCTACGACGGGATT
# B23: UUGAGUC (DNA:RNA)
# RNA: B17 RNA with C26U, U28A, A29G, U31C
# DNA 1: CAATCTGAATTCCGGTCTCCC
# DNA 2: TGGTGGCTACGACGGGATT
# B24: UUGAUUG (DNA:RNA)
# RNA: B5 RNA with A25U, U27G, C29U, A30U
# DNA 1: CAATCTGAATTCCGGTCTCCC
# DNA 2: TGGTGGCTACGACGGGATT
# B25: UUGAUCC (DNA:RNA)
# RNA: B5 RNA with A25U, U27G, C29U, A30C, G31C
# DNA 1: CAATCTGAATTCCGGTCTCCC
# DNA 2: TGGTGGCTACGACGGGATT
# B26: UUGAUGA (DNA:RNA)
# RNA: B5 RNA with A25U, U27G, C29U, A30G, G31A
# DNA 1: CAATCTGAATTCCGGTCTCCC
# DNA 2: TGGTGGCTACGACGGGATT
# B27: UUGAGAG (DNA:RNA)
# RNA: B5 RNA with A25U, U27G, C29G
# DNA 1: CAATCTGAATTCCGGTCTCCC
# DNA 2: TGGTGGCTACGACGGGATT
# B28: UUCUGAA (DNA:RNA)
# RNA: B5 RNA with A25U, U27C, A28U, C29G, G31A
# DNA 1: CAATCTGAATTCCGGTCTCCC
# DNA 2: TGGTGGCTACGACGGGATT
# B29: UUUCAGA (DNA:RNA)
# RNA: B5 RNA with A25U, A28C, C29A, A30G, G31A
# DNA 1: CAATCTGAATTCCGGTCTCCC
# DNA 2: TGGTGGCTACGACGGGATT
# B30: UUGAUUC (DNA:RNA)
# RNA: B17 RNA with C26U, U28A, A29U, U31C
# DNA 1: CAATCTGAATTCCGGTCTCCC
# DNA 2: TGGTGGCTACGACGGGATT
# B31: UUGAGUG (DNA:RNA)
# RNA: B5 RNA with A25U, U27G, C29G, A30U
# DNA 1: CAATCTGAATTCCGGTCTCCC
# DNA 2: TGGTGGCTACGACGGGATT
# B32: UCCUUGA (DNA:RNA)
# RNA: B17 RNA with G27C, A29U, U30G, U31A
# DNA 1: CAATCTGAATTCCGGTCTCCC
# DNA 2: TGGTGGCTACGACGGGATT
# B33: UUUCUGA (DNA:RNA)
# RNA: B1 RNA with C25U, A26U, A27U, C30G
# DNA 1: CAATCTGAATTCCGGTCTCCC
# DNA 2: TGGTGGCTACGACGGGATT
# B34: UUGUUGA (DNA:RNA)
# RNA: B17 RNA with C26U, A29U, U30G, U31A
# DNA 1: CAATCTGAATTCCGGTCTCCC
# DNA 2: TGGTGGCTACGACGGGATT
# Target: T1, RBFOX1 RRM
# Experiment: EMSA; HiTS-Eq, 1 nM pool, 10 min; buffer printed only for the single-RNA assays: 10 mM Tris pH 7.5, 150 mM NaCl, 3.4 mM EDTA, 0.001% NP-40, 30 C
# Settings: tags: His6 N-terminal (pET28a); label: 5' 32P
# In short: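 These values rest on relative association constants, computed from read-count changes of each RNA species versus the control reaction and normalised to the cognate motif. Reads came from free RNA recovered by 8% native PAGE after purified RbFox RRM (wild type or mutant) at increasing concentrations was equilibrated for 10 min in 50 µL with 1 nM of a 5′-radiolabelled pool with 7 randomized nucleotides and DNA-annealed flanks.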
row,Binder,binding signal
1,B1,0.0014 KA relative to UGCAUGU
2,B2,0.0079 KA relative to UGCAUGU
3,B3,0.00465 KA relative to UGCAUGU
4,B4,0.00224 KA relative to UGCAUGU
5,B5,0.0056 KA relative to UGCAUGU
6,B6,0.0147 KA relative to UGCAUGU
7,B7,0.0144 KA relative to UGCAUGU
8,B8,0.0198 KA relative to UGCAUGU
9,B9,0.0321 KA relative to UGCAUGU
10,B10,0.0105 KA relative to UGCAUGU
11,B11,0.0261 KA relative to UGCAUGU
12,B12,0.0378 KA relative to UGCAUGU
13,B13,0.0127 KA relative to UGCAUGU
14,B14,0.00942 KA relative to UGCAUGU
15,B15,0.0026 KA relative to UGCAUGU
16,B16,0.00242 KA relative to UGCAUGU
17,B17,0.00649 KA relative to UGCAUGU

row,Binder,binding signal
1,B18,0.0047 KA relative to UGCAUGU
2,B19,0.00285 KA relative to UGCAUGU
3,B20,0.00455 KA relative to UGCAUGU
4,B21,0.00492 KA relative to UGCAUGU
5,B22,0.00279 KA relative to UGCAUGU
6,B23,0.0173 KA relative to UGCAUGU
7,B24,0.0356 KA relative to UGCAUGU
8,B25,0.0141 KA relative to UGCAUGU
9,B26,0.0228 KA relative to UGCAUGU
10,B27,0.0165 KA relative to UGCAUGU
11,B28,0.0233 KA relative to UGCAUGU
12,B29,0.0123 KA relative to UGCAUGU
13,B30,0.0169 KA relative to UGCAUGU
14,B31,0.0333 KA relative to UGCAUGU
15,B32,0.0113 KA relative to UGCAUGU
16,B33,0.0328 KA relative to UGCAUGU
17,B34,0.0329 KA relative to UGCAUGU
